Laboratory results as given in PubChem BioAssay (NCATS).
Activity calls are given as the source filed them. The call rests on the fitted dose curve; in most records, active means well fitted curve in the direction sought with a large enough effect; inconclusive means small, poorly fitted or top-dose-only effect, or another doubt; inactive means no such curve, though single readings can be large or run the other way.

These compounds were tested against Hexokinase-4 (Homo sapiens) + Glucokinase regulatory protein (Homo sapiens) (UniProt P35557+Q14397) (assay: qHTS assay for inhibitors of recombinant human GCK-GKRP interaction: ADP-Glo assay (AID 743206)). Settings: ADP-Glo luminescence, 60 min; series mostly up to 76.9 µM; activity, positive = activation: at the top concentration.
Hexokinase-4 (Homo sapiens) + Glucokinase regulatory protein (Homo sapiens), sequence (P35557 whole entry, looked up): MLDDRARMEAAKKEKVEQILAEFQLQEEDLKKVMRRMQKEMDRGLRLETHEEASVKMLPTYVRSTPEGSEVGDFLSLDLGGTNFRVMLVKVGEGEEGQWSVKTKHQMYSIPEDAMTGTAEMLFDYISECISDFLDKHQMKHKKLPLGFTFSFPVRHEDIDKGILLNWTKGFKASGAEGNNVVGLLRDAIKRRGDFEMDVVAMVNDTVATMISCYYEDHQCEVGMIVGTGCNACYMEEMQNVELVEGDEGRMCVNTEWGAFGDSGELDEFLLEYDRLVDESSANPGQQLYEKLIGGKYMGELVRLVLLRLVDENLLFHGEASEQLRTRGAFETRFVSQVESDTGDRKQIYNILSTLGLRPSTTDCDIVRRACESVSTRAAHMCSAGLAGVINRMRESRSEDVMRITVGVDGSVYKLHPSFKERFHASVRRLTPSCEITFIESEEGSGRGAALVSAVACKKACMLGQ
Hexokinase-4 (Homo sapiens) + Glucokinase regulatory protein (Homo sapiens), sequence (Q14397 whole entry, looked up): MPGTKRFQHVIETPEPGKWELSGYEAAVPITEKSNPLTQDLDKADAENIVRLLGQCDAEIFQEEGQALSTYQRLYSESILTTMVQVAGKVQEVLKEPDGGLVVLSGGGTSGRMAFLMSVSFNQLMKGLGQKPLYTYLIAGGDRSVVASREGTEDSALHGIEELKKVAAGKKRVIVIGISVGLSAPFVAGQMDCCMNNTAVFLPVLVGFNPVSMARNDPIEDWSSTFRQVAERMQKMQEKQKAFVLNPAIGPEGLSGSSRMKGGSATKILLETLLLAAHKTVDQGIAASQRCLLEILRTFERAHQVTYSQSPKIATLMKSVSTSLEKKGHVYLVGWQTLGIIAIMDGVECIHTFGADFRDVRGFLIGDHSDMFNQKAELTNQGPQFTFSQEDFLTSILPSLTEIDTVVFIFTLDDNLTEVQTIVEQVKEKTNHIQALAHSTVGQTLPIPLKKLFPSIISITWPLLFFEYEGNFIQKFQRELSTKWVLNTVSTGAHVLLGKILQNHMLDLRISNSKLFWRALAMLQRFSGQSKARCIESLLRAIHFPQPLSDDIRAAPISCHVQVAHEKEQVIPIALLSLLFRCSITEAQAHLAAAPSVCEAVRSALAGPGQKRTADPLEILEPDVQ
From the text: Glucokinase (GCK) is a glucose sensor in hepatocytes and pancreatic beta-cells. Hepatic GCK is regulated by glucokinase regulatory protein (GKRP), which is predominantly localized to the liver. GKRP binds to GCK inhibiting its activity in the fasting state while in the presence of glucose the GKRP is displaced. There is an additional layer of regulation by fructose 1-phosphate and fructose 6-phosphate, which inhibit and enhance the GCK-GKRP interaction, respectively. GCK plays a role in glucose homeostasis and there is an interest in the development of strategies to activate GCK to lower blood glucose levels in type 2 diabetes. To date the majority of effort has focused on direct activation of GCK and the assays developed herein look to activate GCK by inhibiting its binding to GKRP. A compound that inhibits the interaction of GCK with GKRP could be important for the treatment of diabetes and can also be used as a tool compound to further elucidate GCK-GKRP biology. To that end, we have developed a sensitive HTS biochemical assay where in GCK activity is coupled to luciferase to interrogate the GCK-GKRP interaction. This assay was screened against a small compound library to look for modulators of activity.
2 uL of 15 nM GST-GCK and 15 nM FLAG-GKRP proteins with 2 uM S6P (columns 1-2, 4-48; Millipore, Billerica, MA) are dispensed into Greiner, white solid-bottom 1536-well assay plates; columns 3 receive buffer without GCK as a control for maximum inhibition. Compounds (23 nL) are then transferred via Kalypsys pin tool equipped with 1536-pin array (10 nL slotted pins, V&P Scientific, San Diego, CA). The library compounds are in columns 5-48 and columns 1-4 serve as controls with DMSO in columns 1 and 3 and 26 mM 1:1.5 fold serial of gluckokinase activator (GKA-EMD) in column 2 and 26 mM of the glucokinase activator (GKA-EMD) in column 4. Following addition of compound, 1 uL of ATP […] is added, and the plate is incubated for 60 minutes at room temperature. The amount of ADP is then quantified by the ADP-Glo Kit (Promega, Madison, WI). First, 2 uL of the first kit reagent is added, and the reaction is incubated for 45 minutes; then, 4 uL of the second kit reagent are added and the reaction is incubated for 30 minutes at which time the luminescence is read on a Viewlux plate reader (Perkin-Elmer, Waltham, MA). The final concentration of reagents in the reaction are 0.4 mM ATP, 25 mM Hepes pH 7.6, 25 mM KCl, 2 mM MgCl2, 1 mM DTT, 0.025% BSA, 0.01% Tween 20, 5 mM glucose. Data are normalized to DMSO-treated control columns with (maximum signal) and without (minimum signal) enzyme.
`CSC(=N)N` was tested, and the “activity, positive = activation” value was 4.08% (inactive).
With `O=C(O)c1cc(=O)cc(C(=O)O)[nH]1` the “activity, positive = activation” value was 0.38% (inactive).
In the case of `Cn1c(=O)c2[nH]c(-c3ccc(S(=O)(=O)O)cc3)nc2n(C)c1=O`, the “activity, positive = activation” value was 1.07% (inactive).
With `CN1Cc2sccc2C(c2ccc(O)c(O)c2)C1` (stereo not given) the “activity, positive = activation” value was 1.12% (inactive).
`NC(=Nc1ccccc1)NC(=O)c1nc(Cl)c(N)nc1N` was tested, and the “activity, positive = activation” value was 3.89% (inactive).
`C=CC1(C)CC(=O)C2(O)C(C)(O1)C(OC(C)=O)C(O)C1C(C)(C)CCC(O)C12C` (stereo not given) was tested, and the “activity, positive = activation” value was 1.35% (inactive).
In the case of `COc1ccc(C(=O)NCc2cccnc2)cc1C(=O)NCc1cccnc1`, the “activity, positive = activation” value was 3.66% (inactive).
`Nn1nnc2ccccc21` was tested, and the “activity, positive = activation” value was 2.75% (inactive).
In the case of `C[C@@H](NCCc1ccc(O)cc1)[C@@H](O)c1ccc(O)cc1`, the “activity, positive = activation” value was -2.82% (inactive).
In the case of `CC1=C(/C=C/C(C)=C/C=C/C(C)=C\C(=O)O)C(C)(C)CCC1`, the “activity, positive = activation” value was 1.79% (inactive).
With `CC[N+](CC)(CC)CC(=O)Nc1c(C)cccc1C` the “activity, positive = activation” value was 2.28% (inactive).
`CCC1(O)CC2CN(CCc3c([nH]c4ccccc34)[C@@](C(=O)OC)(c3cc4c(cc3OC)N(C)C3[C@]45CCN4CC=C[C@@](CC)([C@@H](OC(C)=O)[C@]3(O)C(=O)OC)[C@H]45)C2)C1` (stereo not given in full) was tested, and the “activity, positive = activation” value was 5.04% (inactive).
`O=c1[nH]c2ccccc2c2ccccc12` was tested, and the “activity, positive = activation” value was 3.24% (inactive).
For `N[C@@H](CCCC(=O)O)C(=O)O`, the “activity, positive = activation” value was 2.71% (inactive).
With `Oc1ccc(Cn2cc[nH]c2=S)cc1` the “activity, positive = activation” value was 3.67% (inactive).
In the case of `O=c1onc2cnc3ccccc3n12`, the “activity, positive = activation” value was -1.5% (inactive).
For `CC(N)=O`, the “activity, positive = activation” value was 4.35% (inactive).
For `[Li+]`, the “activity, positive = activation” value was 0.925% (inactive).
In the case of `CC(=O)O[C@H]1Cc2ccccc2N(C(N)=O)c2ccccc21`, the “activity, positive = activation” value was -0.0699% (inactive).
`COC(=O)C(C)(N)Cc1ccc(O)cc1` (stereo not given) was tested, and the “activity, positive = activation” value was 1.16% (inactive).
For `NCCNS(=O)(=O)c1cccc2c(Cl)cccc12`, the “activity, positive = activation” value was -1.44% (inactive).
In the case of `CCCCCCCC/C=C\CCCCCCCC(=O)NCCc1ccc(O)c(O)c1`, the “activity, positive = activation” value was 3.4% (inactive).
With `CC(C)(C)c1cc(/C=C(\C#N)C(N)=S)cc(C(C)(C)C)c1O` the “activity, positive = activation” value was -1.94% (inactive).
For `CCCCCCC(=O)OC1CC(C)(C)NC(C)(C)C1`, the “activity, positive = activation” value was 2.27% (inactive).
With `CCCCCCCCCCCCCCC[C@H](O)[C@H](N)CO` the “activity, positive = activation” value was 0.524% (inactive).
In the case of `CN(C)S(=O)(=O)c1ccc2c(c1)/C(=C/c1cc3c([nH]1)CCCC3)C(=O)N2`, the “activity, positive = activation” value was 1.78% (inactive).
`O=C(O)C1CCCNC1` (stereo not given) was tested, and the “activity, positive = activation” value was 4.77% (inactive).
For `Cn1ccnc1`, the “activity, positive = activation” value was 4.49% (inactive).
In the case of `CC(C)C[C@H](NC(=O)[C@H](O)[C@H](N)Cc1ccccc1)C(=O)O`, the “activity, positive = activation” value was -1.67% (inactive).
With `Nc1ncnc2c1nc(Br)n2C1OC2COP(=O)(O)O[C@@H]2C1O` (stereo not given in full) the “activity, positive = activation” value was 5.53% (inactive).
With `CC(=O)NNC(=O)N1Cc2ccccc2Oc2ccc(Cl)cc21` the “activity, positive = activation” value was 0.752% (inactive).
With `O=c1oc(Cl)c(Cl)c2ccccc12` the “activity, positive = activation” value was 4.1% (inactive).
For `Nc1ccc(-c2nc3ccc(-c4nc5ccc(N)cc5[nH]4)cc3[nH]2)cc1`, the “activity, positive = activation” value was -15.7% (inactive).
`CNCCc1cnc(CCC(c2ccccc2)c2ccccc2)[nH]1` was tested, and the “activity, positive = activation” value was 2.24% (inactive).
With `NCC(O)C1CCCCCCC1` (stereo not given) the “activity, positive = activation” value was 6.67% (inactive).
With `CNCCNS(=O)(=O)c1cccc2cnccc12` the “activity, positive = activation” value was 2.67% (inactive).
For `CCCCCCN(CCCCCC)C(=O)Cc1c(-c2ccc(F)cc2)[nH]c2ccccc12`, the “activity, positive = activation” value was 1.77% (inactive).
`Nc1nc2ccc(Cl)cc2c2nc(-c3ccco3)nn12` was tested, and the “activity, positive = activation” value was 2.52% (inactive).
With `O=C(c1ccc2c(c1)OCCO2)N1CCCCC1` the “activity, positive = activation” value was -0.0533% (inactive).
With `CC1C(=O)N(C)C(=O)c2nc[nH]c21` (stereo not given) the “activity, positive = activation” value was 3.57% (inactive).
